aSyn 5UTR act: Activators via SNCA 5'UTR binding, MLPCN; 300,000 compounds, 7.1% hits; AID 1814, 2009; alpha-synuclein 5'UTR reporter, activators screen; activity score, % (tested at 7.5 µM), hits read low; in the data active = activity score below about -60%
Of the large screens only hits and unclear results are named; the others gave an inactive call. These entries were drawn from the full list.

O=[N+]([O-])c1c(Nc2ccccc2O)cc(N2CCOCC2)c2nonc12	none
Cc1ccc(NC(=O)c2cccc3ccccc23)cc1	aSyn 5UTR act -91
Cc1ccccc1S(=O)(=O)Oc1ccc2ccc(O)cc2c1	aSyn 5UTR act -131.1
Nc1cccc(-c2nc3ccccc3[nH]2)c1	aSyn 5UTR act -170
COC(=O)c1ccc(COc2ccc(C)cc2[N+](=O)[O-])o1	aSyn 5UTR act -130
Cn1c(CNc2ccc(Cl)cc2)nc2ccccc21	aSyn 5UTR act -176
O=C(N/N=C/c1ccc([N+](=O)[O-])s1)c1ccncc1	aSyn 5UTR act -63.7
Cc1nc2cc(-c3ccc(F)cc3)[nH]n2c(=O)c1C	aSyn 5UTR act -129
O=[N+]([O-])c1cccc(/C=N/Nc2nccnc2Cl)c1	aSyn 5UTR act -147
CCc1ccc(C(=O)N/N=C/c2cccc3ccccc23)nc1	aSyn 5UTR act -125.5
COc1ccc(OCc2cc(C(=O)NC3CCOC(C)(C)C3)no2)c2ccccc12 (stereo not drawn)	aSyn 5UTR act -183.3
CCN(CC(=O)Nc1c(F)cccc1F)C(=O)/C=C/c1ccc(S(=O)(=O)N2CCCCCC2)cc1	none
O=C(NC1CCCC1)c1cc(-c2cccs2)on1	aSyn 5UTR act -343
CC(=O)c1ccc(NC(=O)Nc2ccc3c(c2)nc(C)n3C)cc1	aSyn 5UTR act -147.8
CC(=O)Nc1ccc(C(=O)Nc2cc(C)on2)cc1	aSyn 5UTR act -85
CN(CCC#N)C(=O)c1cc2c(s1)-c1ccccc1SC2	aSyn 5UTR act -91.0
O=c1[nH]c(Cc2cccs2)nc2scc(-c3ccc(Cl)cc3)c12	aSyn 5UTR act -76.8
O=C(Nc1ccc(NC(=O)c2cccs2)c(Cl)c1)c1cccs1	aSyn 5UTR act -118
CC(=O)N(Cc1ccc(F)cc1)C1=C(NCCc2ccccc2)C(=O)c2ccccc2C1=O	none
CN(C)c1ccc(N=Nc2ccc(S(N)(=O)=O)cc2)cc1	aSyn 5UTR act -95.9
CCN=c1scc(-c2ccco2)n1/N=C/c1ccc(O)cc1	aSyn 5UTR act -173
CC(=O)Nc1nc2ccccc2n1Cc1ccccc1Cl	none
Cc1ccc(C(=O)Nc2ccc(N3CCOCC3)cc2)cc1	aSyn 5UTR act -95.4
O=C(NC(=S)Nc1ccc(N2CCCC2)cc1)c1ccccc1[N+](=O)[O-]	aSyn 5UTR act -104
Cc1ccc(/C=N/NC(=O)c2ccc3ccccc3c2)s1	aSyn 5UTR act -132
CC1CCC(C(C)C)C(=O)/C1=C/c1ccc(N)cc1 (stereo not drawn)	aSyn 5UTR act -173
c1ccc2c(c1)NC1(CCCCC1)n1c-2nc2ccccc21	aSyn 5UTR act -126
CCCn1nnc(NC(=O)c2ccc(-c3cccc(Cl)c3)o2)n1	aSyn 5UTR act -80.0
C/C(=N\NC(=O)c1ccc(Cl)c(Cl)c1)c1ccc(Br)s1	none
O=C(CCc1nnc(C2(c3ccc(Cl)cc3)CCC2)o1)N1CCCC1	aSyn 5UTR act -72
CSc1ccc(-c2sc(Nc3ccccc3)n[n+]2-c2ccccc2)cc1	aSyn 5UTR act -98.0
CCCCc1ccc(-c2csc(/C(C#N)=C\c3ccco3)n2)cc1	aSyn 5UTR act -106
CCOC(=O)/C(C#N)=C(C)/C=C1\Sc2ccccc2N1CC	aSyn 5UTR act -105
COc1cccc(-c2nnc3sc(-c4ccco4)nn23)c1	aSyn 5UTR act -95
Cc1cc(C)nc(N/N=C/c2cccc(Cl)c2)n1	aSyn 5UTR act -93
O=C(O)c1ccc(/C=N/Nc2ncc(Cl)cc2Cl)cc1	aSyn 5UTR act -72
CC(=O)N/C(N)=N/c1nc(=O)c2ccccc2s1	aSyn 5UTR act -98.7
N#C/C(=C\c1ccc(Cl)cc1)c1nc(-c2ccco2)cs1	aSyn 5UTR act -66
Cc1ccc(NC(=S)N=Nc2c(O)n(C)c3ccc(S(=O)(=O)N4CCOCC4)cc23)cc1C	none
O=C(NC1CCCCCCC1)c1ccc(Br)cc1	aSyn 5UTR act -92
Cc1ccc2nc(Nc3nc(CSc4nc5ccccc5s4)cc(=O)[nH]3)nc(C)c2c1	none
Cc1cc(CNC(=O)Cc2c(F)cccc2Cl)nn1C	aSyn 5UTR act -72
O=C(c1ccc(Cl)cc1)c1coc2ccc(O)cc12	aSyn 5UTR act -128
COc1ccccc1N1C(=O)S/C(=C\c2cc(C)n(C)c2C)C1=O	aSyn 5UTR act -128
O=C(O)c1ccc(N/N=C/c2ccc(F)c(F)c2)cc1	aSyn 5UTR act -73
O=c1c2[nH]c3ccc(F)cc3c2ncn1C1CCCCC1	aSyn 5UTR act -82.2
CCOC(=O)/C(=N/Nc1ccc(C)cc1)S(=O)(=O)c1ccc(Cl)cc1	aSyn 5UTR act -141.9
Cc1ccc(N2C(=O)[C@@H]3Cc4ccccc4CN3C2=O)cc1	aSyn 5UTR act -71
Cc1cccc2c1cnn2C(=O)Nc1ccc(Br)cc1F	aSyn 5UTR act -156
O=C(Cc1cccs1)Nc1ccc(N2CCOCC2)cc1	aSyn 5UTR act -96.7
Cc1ccc2nc(C3CCCCC3)[nH]c2c1	aSyn 5UTR act -93.5
O=C(N/N=C/c1cccs1)c1ccc2ccccc2c1	aSyn 5UTR act -240
COC(=O)c1cccc(CSc2nnc(C)s2)c1	aSyn 5UTR act -81.9
CCOc1ccc(C(=O)Cc2cc(OC)c(OC)cc2[N+](=O)[O-])cc1	aSyn 5UTR act -80.5
O=C(NN1CCCCC1)c1cccc(COc2ccc(Cl)cc2)c1	aSyn 5UTR act -167.4
CCCc1cc(=O)n2c([nH]c3ccccc32)c1C#N	aSyn 5UTR act -69.6
COc1cccc(/C(C)=N/N=C(\C)c2cccc(OC)c2)c1	aSyn 5UTR act -275.4
O=C(Nc1ccccc1F)c1ccc2ncsc2c1	aSyn 5UTR act -175
CCOC(=O)c1ccc(Nc2nc(-c3cccnc3)nc3ccccc23)cc1	aSyn 5UTR act -103
COc1ccc(NC(=S)Nn2cnnc2)cc1OC	aSyn 5UTR act -95
COc1cc(OC)cc(C(=O)O/N=C(\N)c2ccccn2)c1	aSyn 5UTR act -129.6
S=c1[nH]cnc2sc(-c3ccccc3)cc12	aSyn 5UTR act -71
COc1ccc(OC)c(/C=C/C(=O)c2ccc3c(c2)OCCO3)c1	aSyn 5UTR act -156
O=C1c2ccccc2S(=O)(=O)c2cc(N3CCOCC3)ccc21	none
CC(=O)c1cccc(NC(=S)Nc2cccc3ccccc23)c1	aSyn 5UTR act -79.9
COc1cccc(C(=O)COc2ccc3c(C)cc(=O)oc3c2)c1	aSyn 5UTR act -106.3
CCOC(=O)CN1C(=O)S/C(=C/C=C/c2ccc(N(C)C)cc2)C1=O	aSyn 5UTR act -165.3
COc1ccc(/C=C/C(=O)c2ccc3c(c2)OCO3)c(OC)c1	aSyn 5UTR act -84.5
C/C=C(\C)c1nnc(NC(=O)c2ccco2)s1	aSyn 5UTR act -78
O=C1N=C(N2CCCCC2)S/C1=C/C1=Cc2ccccc2OC1	aSyn 5UTR act -103
CC1CCCN(C(=O)CSc2cnc3ccccc3n2)C1 (stereo not drawn)	aSyn 5UTR act -154
CCOc1ccc(-c2cc(CCCC(=O)Nc3cc(OC)ccc3OC)no2)cc1	none
CCOc1cc(C2NN=C(c3ccccc3)S2)ccc1OCc1ccc(F)cc1 (stereo not drawn)	aSyn 5UTR act -128.8
Cc1cc(C(=O)CSc2ccc3c(c2)OCCO3)c(C)n1C1CC1	aSyn 5UTR act -125.9
CCOC(=O)c1cnc2cc(-c3ccc(Br)cc3)nn2c1C	aSyn 5UTR act -131
Oc1ccccc1-c1nnc(SCCN2CCOCC2)n1Cc1ccccc1	none
Fc1cccc(/C=N/Nc2ccc(Cl)nn2)c1	aSyn 5UTR act -116.0
CCc1ccc(C(=O)NNc2ccccc2F)cc1	aSyn 5UTR act -83
COC(=O)c1ccccc1NC(=O)CSc1nnc(-c2ccc(C)cc2)o1	aSyn 5UTR act -129.8
CCOC(=O)C1CCN(C(=O)c2cc(COc3ccc(OC)c4ccccc34)on2)CC1	aSyn 5UTR act -124.1
